Values joined by “and” are separate entries in the source; they are usually repeats but may differ in a detail not shown here. Equal entries are not always repeated. Results filed as inconclusive are left out. Active and inactive are the calls of the source. Calls come from the whole dose curve; as a rule, active = well fitted curve in the direction sought with a large enough effect in the repeat runs; inconclusive = weak or mixed curves; inactive = no such curve, though single readings can be large; an effect the other way counts as inactive or inconclusive.
Key:
[1] = Caspase-3/7 induction in HepG2 cells by small molecules, qHTS assay (AID 1346978); note: nearly all actives have a fitted effect of over 15% in size; note: potency is the fitted concentration of half-maximal effect
Procedure, shortened: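 Wild-type HepG2 cells, 2,000/well, settled 5 hr at 37 C and 5% CO2, then compound-treated for 17 hr; caspase-3/7 activity read by luminescent Caspase-Glo 3/7 after 30 min at room temperature.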

[2] = Caspase-3/7 induction in CHO-K1 cells by small molecules, qHTS cell viability counter screen (AID 1346979); note: nearly all actives have a fitted effect of over 35% in size; note: potency is the fitted concentration of half-maximal effect
Procedure, shortened: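 CellTiter-Fluor viability check, qHTS format: wild-type CHO-K1, 16hr compound treatment, 1hr reagent incubation, fluorescence read.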

[3] = Caspase-3/7 induction in CHO-K1 cells by small molecules, qHTS assay (AID 1346980); note: nearly all actives have a fitted effect of over 15% in size; note: potency is the fitted concentration of half-maximal effect
Procedure, shortened: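 Wild-type CHO-K1 cells exposed to compounds for 17hr at 37 C, 5% CO2. Caspase-3/7 activity then measured by Caspase-Glo 3/7 luminescence after 30min at room temperature.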

[4] = Caspase-3/7 induction in HepG2 cells by small molecules, qHTS cell viability counter screen (AID 1346981); note: nearly all actives have a fitted effect of over 30% in size; note: potency is the fitted concentration of half-maximal effect
Procedure, shortened: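 Steps: seed 2,000 HepG2 cells per well; incubate 5 hr at 37 C; pin-add compounds in DMSO; incubate 16 hr; add CellTiter-Fluor; after 1 hr at 37 C and 5% CO2, read fluorescence.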

[5] = target: Nuclear receptor subfamily 1 group I member 2 (Homo sapiens) (UniProt O75469); test: Human pregnane X receptor (PXR) small molecule agonists, qHTS assay (AID 1346982); note: nearly all actives have a fitted effect of over 35% in size; note: potency is the fitted concentration of half-maximal effect
Procedure, shortened: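 Agonist mode qHTS: PXR-Luc HepG2 cells plated 5 hr before DMSO-dissolved compounds were pinned in, cultured 24 hr at 37 C, 5% CO2; ONE-Glo luminescence readout.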

[6] = target: Nuclear receptor subfamily 1 group I member 2 (Rattus norvegicus) (UniProt Q9R1A7); test: Rat pregnane X receptor (rPXR) activation by small molecules, qHTS assay (AID 1346983); settings: rPXR luciferase reporter cells, One-Glo luminescence, 24 h; max activation: stronger effect = higher value; note: nearly all actives have a fitted effect of over 20% in size
Procedure, shortened: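 Cell-based rPXR activation assay: rPXR cells, 2,000 per well, rested 5hr at 37 C, then exposed to compounds in DMSO for 24 hr at 37 C. Luciferase activity read by One-Glo luminescence after 30 min at room temperature.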

[7] = target: Nuclear receptor subfamily 1 group I member 2 (Homo sapiens) (UniProt O75469); test: CYP3A4 induction through human pregnane X receptor (PXR) by small molecules, qHTS assay (AID 1346984); note: nearly all actives have a fitted effect of over 40% in size
Procedure, shortened: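 Steps: seed DPX-2 cells, 5 hr at 37C; pin-transfer compounds; 24 hr at 37C; add Luciferin-IPA (3uM final), 3 hr at 37C; add One-Glo, 30 min RT; read luminescence.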

[8] = target: Nuclear receptor subfamily 1 group I member 2 (Homo sapiens) (UniProt O75469); test: Human pregnane X receptor (PXR) activation by small molecules, qHTS assay (AID 1346985); note: nearly all actives have a fitted effect of over 40% in size; note: potency is the fitted concentration of half-maximal effect
Procedure, shortened: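 DPX-2 cells (HepG2 co-transfected with a PXR response element and a CYP3A4-promoter luciferase construct) were seeded at 2,000 per well, rested 5 hr at 37C, then exposed to DMSO-dissolved compounds for 24 hr. Activation was read as luciferase luminescence.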

[9] = target: Cytochrome P450 2D6 (Homo sapiens) (UniProt P10635); test: Cytochrome P450 Family 2 Subfamily D Member 6 (CYP2D6) small molecule antagonists: luciferase reporter qHTS assay (AID 1671196); note: nearly all actives have a fitted effect of over 50% in size; note: potency is the fitted concentration of half-maximal effect
Procedure, shortened: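 P450-Glo format: CYP2D6 converts a proluciferin substrate to luciferin in an NADPH-driven reaction lasting 1 h at room temperature. Light output, proportional to CYP2D6 activity, reflects interference by test chemicals.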

[10] = target: Cytochrome P450 2C19 (Homo sapiens) (UniProt P33261); test: Cytochrome P450 Family 2 Subfamily C Member 19 (CYP2C19) small molecule antagonists: luciferase reporter qHTS assay (AID 1671197); note: nearly all actives have a fitted effect of over 65% in size; note: potency is the fitted concentration of half-maximal effect
Procedure, shortened: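 Enzyme-substrate mix with proluciferin substrate (P450-Glo CYP2C19 system) preincubated with compounds 10 min at room temperature; NADPH regeneration solution added, 37C for 1 h; detection reagent stops reaction, luminescence read after 20 min. Ketoconazole positive control.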
% is set by controls: 0 for no effect and ±100 for the full control effect.

Sequence of Nuclear receptor subfamily 1 group I member 2 (Homo sapiens) (O75469 whole entry, looked up): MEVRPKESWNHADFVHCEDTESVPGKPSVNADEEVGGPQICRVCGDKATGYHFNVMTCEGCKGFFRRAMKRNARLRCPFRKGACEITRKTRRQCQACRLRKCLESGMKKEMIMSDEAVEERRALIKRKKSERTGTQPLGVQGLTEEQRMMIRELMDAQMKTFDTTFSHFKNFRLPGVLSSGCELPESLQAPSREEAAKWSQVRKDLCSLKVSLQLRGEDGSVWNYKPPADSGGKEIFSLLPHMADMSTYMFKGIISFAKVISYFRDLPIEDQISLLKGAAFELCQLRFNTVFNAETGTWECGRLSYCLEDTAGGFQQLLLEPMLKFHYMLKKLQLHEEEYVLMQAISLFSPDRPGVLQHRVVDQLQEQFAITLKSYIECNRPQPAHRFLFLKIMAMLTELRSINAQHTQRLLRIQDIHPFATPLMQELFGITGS
Sequence of Cytochrome P450 2C19 (Homo sapiens) (P33261 whole entry, looked up): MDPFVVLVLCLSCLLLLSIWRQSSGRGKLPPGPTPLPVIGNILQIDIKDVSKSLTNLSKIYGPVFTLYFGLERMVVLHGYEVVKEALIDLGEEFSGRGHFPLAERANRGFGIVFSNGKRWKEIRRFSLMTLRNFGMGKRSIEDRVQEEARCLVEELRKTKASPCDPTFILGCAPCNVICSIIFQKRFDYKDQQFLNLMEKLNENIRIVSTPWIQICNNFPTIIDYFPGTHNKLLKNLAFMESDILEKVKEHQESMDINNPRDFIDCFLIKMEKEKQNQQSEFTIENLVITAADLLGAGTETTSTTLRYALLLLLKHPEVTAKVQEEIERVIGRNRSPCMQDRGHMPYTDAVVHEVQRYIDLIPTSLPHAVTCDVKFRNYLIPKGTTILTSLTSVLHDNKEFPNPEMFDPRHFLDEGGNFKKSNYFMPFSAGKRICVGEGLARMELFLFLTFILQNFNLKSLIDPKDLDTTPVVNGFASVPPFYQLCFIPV
Sequence of Cytochrome P450 2D6 (Homo sapiens) (P10635 whole entry, looked up): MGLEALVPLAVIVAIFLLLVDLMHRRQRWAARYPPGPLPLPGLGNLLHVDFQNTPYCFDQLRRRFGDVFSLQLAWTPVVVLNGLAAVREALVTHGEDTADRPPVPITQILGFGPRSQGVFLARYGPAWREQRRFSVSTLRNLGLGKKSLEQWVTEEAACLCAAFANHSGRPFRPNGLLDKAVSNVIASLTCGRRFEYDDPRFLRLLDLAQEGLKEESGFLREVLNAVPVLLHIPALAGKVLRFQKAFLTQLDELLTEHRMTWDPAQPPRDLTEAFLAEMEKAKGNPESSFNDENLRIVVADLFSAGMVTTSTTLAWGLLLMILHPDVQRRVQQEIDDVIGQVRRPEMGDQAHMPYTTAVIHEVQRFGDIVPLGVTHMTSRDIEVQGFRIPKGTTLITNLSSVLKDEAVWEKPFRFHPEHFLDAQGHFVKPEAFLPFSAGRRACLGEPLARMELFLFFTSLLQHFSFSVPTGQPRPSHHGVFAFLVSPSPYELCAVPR
Sequence of Nuclear receptor subfamily 1 group I member 2 (Rattus norvegicus) (Q9R1A7 whole entry, looked up): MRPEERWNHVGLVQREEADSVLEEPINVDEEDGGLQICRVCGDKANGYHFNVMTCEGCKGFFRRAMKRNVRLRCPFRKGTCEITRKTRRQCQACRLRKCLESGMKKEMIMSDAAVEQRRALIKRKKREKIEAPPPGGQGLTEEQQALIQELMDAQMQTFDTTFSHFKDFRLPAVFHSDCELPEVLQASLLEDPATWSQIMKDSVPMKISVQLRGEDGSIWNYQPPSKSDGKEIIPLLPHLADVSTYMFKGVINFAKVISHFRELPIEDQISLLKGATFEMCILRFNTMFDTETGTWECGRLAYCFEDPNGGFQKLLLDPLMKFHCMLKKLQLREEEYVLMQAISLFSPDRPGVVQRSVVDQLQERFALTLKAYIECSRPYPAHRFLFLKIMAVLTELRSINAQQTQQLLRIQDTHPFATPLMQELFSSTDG

CO[C@H]1C=CO[C@@]2(C)Oc3c(C)c(O)c4c(O)c(cc(O)c4c3C2=O)NC(=O)/C(C)=C\C=C/[C@H](C)[C@H](O)[C@@H](C)[C@@H](O)[C@@H](C)[C@H](OC(C)=O)[C@@H]1C
inactive: Potency [1] | Potency [3] | max activation [6] -1.49% | Potency [7] | Potency [8]
active: Potency [2] 19.5 µM | Potency [4] 61.6 µM | Potency [5] 7.75 µM | Potency [9] 35.8 µM | Potency [10] 20.2 µM

CCCCCCCC(=O)OCC
inactive: Potency [1] | Potency [2] | Potency [3] | Potency [4] | Potency [5] | Potency [9] | Potency [10]

Cc1cc(C)c(C=O)c(C)c1
inactive: Potency [1] | Potency [2] | Potency [3] | Potency [4]
active: Potency [5] 43.3 µM

Clc1ccc(C(Cn2ccnc2)OCc2c(Cl)cccc2Cl)c(Cl)c1 (configuration not stated)
inactive: Potency [1] | Potency [3]
active: Potency [2] 21.1 µM

C=CC(=C)CCC=C(C)C
inactive: Potency [1] | Potency [2] | Potency [3] | Potency [4] | Potency [5] | Potency [9]

CCN(CC)CCCN(c1ccccc1)C1Cc2ccccc2C1
inactive: Potency [1] | Potency [2] | Potency [3] | Potency [4] | Potency [5] | max activation [6] -18.4% | Potency [7]
active: Potency [8] 5.01 µM | Potency [9] 0.389 µM

CCCCCCCCCCCCCCCC
inactive: Potency [1] | Potency [2] | Potency [3] | Potency [4] | Potency [5] | Potency [9] | Potency [10]

C=CC(=O)OCCC#N
active: Potency [2] 61.5 µM
inactive: Potency [1] | Potency [3] | Potency [4] | Potency [5] | Potency [9] | Potency [10]

CCN=c1cc2oc3cc(NCC)c(C)cc3c(-c3ccccc3C(=O)OCC)c-2cc1C
active: Potency [1] 27.3 µM | Potency [2] 965 nM and 611 nM | Potency [3] 43.1 µM and 48.6 µM | Potency [4] 2.72 µM and 7.7 µM | Potency [5] 2.42 µM and 1.72 µM | Potency [9] 17.8 µM and 20 µM | Potency [10] 7.94 µM and 10 µM

CCCCCCCCCC(=O)N(C)C
inactive: Potency [1] | Potency [2] | Potency [3] | Potency [4] | Potency [9]
active: Potency [5] 62.1 µM | Potency [10] 36.1 µM

O=C1OC(=O)c2cccc3cccc1c23
inactive: Potency [1] | Potency [2] | Potency [3] | Potency [4] | Potency [9] | Potency [10]
active: Potency [5] 19.5 µM

CCN(CC)CCNc1ccc(CO)c2sc3ccccc3c(=O)c12
inactive: Potency [3] | Potency [5] | Potency [10]
active: Potency [1] 13.3 µM | Potency [2] 23.7 µM | Potency [4] 13.3 µM | Potency [9] 3.47 µM

COc1nccnc1CC(C)C
inactive: Potency [1] | Potency [2] | Potency [3] | Potency [4] | Potency [5] | Potency [9] | Potency [10]

CC(C)C(=O)OCc1ccccc1
inactive: Potency [1] | Potency [2] | Potency [3] | Potency [4] | Potency [5] | Potency [9] | Potency [10]

CCc1cccc(C)c1
inactive: Potency [1] | Potency [2] | Potency [3] | Potency [4] | Potency [5] | Potency [9] | Potency [10]

CCCCOCC
inactive: Potency [1] | Potency [2] | Potency [3] | Potency [4] | Potency [5] | Potency [9] | Potency [10]

CO[Si](CCC1CCC2OC2C1)(OC)OC (configuration not stated)
inactive: Potency [1] | Potency [2] | Potency [3] | Potency [4] | Potency [5] | Potency [9] | Potency [10]

CCc1c(Br)c(Br)c(Br)c(Br)c1Br
inactive: Potency [1] | Potency [2] | Potency [3] | Potency [4] | Potency [5] | Potency [9] | Potency [10]

c1ccc(Sc2ccccc2)cc1
inactive: Potency [1] | Potency [2] | Potency [3] | Potency [4] | Potency [5] | Potency [9]
active: Potency [10] 7.1 µM

Clc1nc2ccccc2s1
inactive: Potency [1] | Potency [2] | Potency [3] | Potency [4] | Potency [5] | Potency [9] | Potency [10]

CCCC(=O)OCC(COC(=O)CCC)OC(=O)CCC
active: Potency [10] 20 µM
inactive: Potency [1] | Potency [2] | Potency [3] | Potency [4] | Potency [5] | Potency [9]

CO[Si](CCCNCCNCCN)(OC)OC
inactive: Potency [1] | Potency [2] | Potency [3] | Potency [4] | Potency [5] | Potency [9] | Potency [10]

Cc1cnccn1
inactive: Potency [1] | Potency [2] | Potency [3] | Potency [4] | Potency [5] | Potency [9] | Potency [10]

CC1CCCCC1
inactive: Potency [1] | Potency [2] | Potency [3] | Potency [4] | Potency [5] | Potency [9] | Potency [10]

CCNc1nc(NC(C)CC)nc(OC)n1 (configuration not stated)
inactive: Potency [1] | Potency [2] | Potency [3] | Potency [4] | Potency [9]
active: Potency [5] 24.3 µM | Potency [10] 7.96 µM

c1ccc2c(c1)CCC2
inactive: Potency [1] | Potency [2] | Potency [3] | Potency [4] | Potency [5] | Potency [9] | Potency [10]

CC1(C)COCN1
inactive: Potency [1] | Potency [2] | Potency [3] | Potency [4] | Potency [5] | Potency [9] | Potency [10]

— PubChem BioAssay (Tox21)
